Inconclusive results are not listed. The source made the active and inactive calls. How the source made its calls, unless noted: active means hit-call score of the fitted dose curve at least 0.9, where 1 is the maximum; inconclusive means response in the unintended direction; inactive means score below 0.9.
Key:
[1] = molecular target: Peroxisome proliferator-activated receptor gamma (Homo sapiens) (UniProt P37231); test: NVS_NR_hPPARg: NovaScreen (NVS) Nuclear Receptor Binding Assay for human Peroxisome Proliferator-activated Receptor gamma (PPARg) (AID 2283370)
Peroxisome proliferator-activated receptor gamma (Homo sapiens), sequence (P37231 whole entry, looked up): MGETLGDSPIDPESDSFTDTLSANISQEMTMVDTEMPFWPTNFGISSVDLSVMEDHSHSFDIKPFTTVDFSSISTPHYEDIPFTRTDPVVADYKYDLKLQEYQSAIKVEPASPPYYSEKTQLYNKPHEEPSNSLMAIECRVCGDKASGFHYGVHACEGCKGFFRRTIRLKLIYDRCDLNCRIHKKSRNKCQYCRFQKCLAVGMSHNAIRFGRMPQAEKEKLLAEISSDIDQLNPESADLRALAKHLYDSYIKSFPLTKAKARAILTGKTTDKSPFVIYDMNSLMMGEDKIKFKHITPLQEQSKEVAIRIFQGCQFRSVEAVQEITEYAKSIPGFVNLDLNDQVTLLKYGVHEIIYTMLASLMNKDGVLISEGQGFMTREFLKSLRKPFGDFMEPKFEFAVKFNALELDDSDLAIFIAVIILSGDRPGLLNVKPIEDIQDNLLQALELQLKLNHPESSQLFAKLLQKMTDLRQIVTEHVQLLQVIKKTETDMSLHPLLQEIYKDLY
Procedure, shortened: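 Cell-free binding to extracted PPARg protein, read by fluorescence polarization 2 h after dosing; loss of signal relative to DMSO baseline marks displacement. Primary screen in duplicate at 25 uM, actives retested in concentration series.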

[2] = CEETOX_H295R_11DCORT: CeeTox H295R High-throughput Steroidogenesis Assay for 11-Deoxycortisol (11DCORT) (AID 2283432; active means hit-call score of the fitted dose curve at least 0.9, where 1 is the maximum; inactive means score below 0.9;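 on AC50: 11-deoxycortisol secreted into the medium measured by LC-MS/MS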); conditions: actives raise or lower the signal
Procedure, shortened: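 H295R cells; 10 uM forskolin prestim 48 h; compound in 0.1% DMSO 48 h; media extracted with MTBE; 11-deoxycortisol by LC-MS/MS, 7-point standard curve; gain/loss vs DMSO baseline; viability by MTT in same wells.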

[3] = CEETOX_H295R_CORTIC: CeeTox H295R High-throughput Steroidogenesis Assay for Corticosterone (CORTIC) (AID 2283437; active means hit-call score of the fitted dose curve at least 0.9, where 1 is the maximum; inactive means score below 0.9;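 further: corticosterone secreted into medium quantified by mass spectrometry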); conditions: actives raise or lower the signal
Procedure, shortened: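 H295R cells were prestimulated 48 h with 10 uM forskolin, then exposed 48 h to test chemical in 0.1% DMSO. Medium corticosterone was MTBE-extracted and quantified by HPLC-MS/MS; bidirectional fit versus DMSO baseline.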

[4] = CEETOX_H295R_CORTISOL: CeeTox H295R High-throughput Steroidogenesis Assay for Cortisol (AID 2283438; active means hit-call score of the fitted dose curve at least 0.9, where 1 is the maximum; inactive means score below 0.9;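 further: cortisol secreted into medium quantified by LC-MS/MS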); conditions: actives raise or lower the signal
Procedure, shortened: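 H295R human adrenal cells were prestimulated 48 h with 10 uM forskolin, then exposed 48 h to test chemical (0.1% DMSO final). Medium cortisol was quantified by HPLC-MS/MS after MTBE extraction; bidirectional fitting relative to DMSO baseline.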

[5] = CEETOX_H295R_DOC: CeeTox H295R High-throughput Steroidogenesis Assay for DOC (AID 2283439; active means hit-call score of the fitted dose curve at least 0.9, where 1 is the maximum; inactive means score below 0.9); conditions: actives raise or lower the signal
Procedure, shortened: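 H295R adrenal cells prestimulated 48 h with 10 uM forskolin, then exposed 48 h to test chemical (0.1% DMSO final). Medium 11-deoxycorticosterone extracted with MTBE, quantified by HPLC-MS/MS; bidirectional fit versus DMSO baseline; MTT viability in same wells.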

[6] = CCTE_Deisenroth_AIME_384WELL_CTox_Active: Cytotoxicity Assessment (CTOX) in CCTE's 384-well Estrogen Receptor Transactivation Assay with AIME metabolic competence (metabolism positive), Deisenroth Lab (AID 2284037);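 further: chemicals first conditioned 2 h by alginate-bound induced rat liver S9 before cells; activity means signal loss indicating cell death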
Procedure, shortened: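 VM7Luc4E2 breast cells received medium pre-incubated 2 h with chemical over alginate microspheres holding induced male Sprague Dawley rat liver S9; viability read 24 h later by protease-substrate fluorescence. Loss of signal, bidirectional fit, 0.002–200 uM.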

[7] = CCTE_Deisenroth_AIME_384WELL_CTox_Inactive: Cytotoxicity Assessment (CTOX) in CCTE's 384-well Estrogen Receptor Transactivation Assay without AIME metabolic competence (metabolism negative), Deisenroth Lab (AID 2284039);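 further: cell viability via live-cell protease substrate cleaved to fluorescent probe; cells exposed 24 h to medium preincubated 2 h with alginate-water beads without S9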
Procedure, shortened: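 VM7Luc4E2 human breast cells received conditioned medium from a 2 h incubation of chemical with alginate-water microspheres (no S9), then were exposed 24 h. Viability was read as protease-substrate cleavage to a fluorescent probe; loss of signal was fitted bidirectionally over 0.002–200 uM.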

[8] = molecular target: rat Thyrotropin Releasing Hormone Receptor (TRH), Trhr (gene 25570) (UniProt Q01717); test: NVS_GPCR_rTRH: NovaScreen (NVS) G Protein-Coupled Receptor Assay for rat Thyrotropin Releasing Hormone Receptor (TRH) (AID 2283329);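 further: hit means lower bound tracer signal versus DMSO baseline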
rat Thyrotropin Releasing Hormone Receptor (TRH), Trhr (gene 25570), sequence (Q01717 whole entry, looked up): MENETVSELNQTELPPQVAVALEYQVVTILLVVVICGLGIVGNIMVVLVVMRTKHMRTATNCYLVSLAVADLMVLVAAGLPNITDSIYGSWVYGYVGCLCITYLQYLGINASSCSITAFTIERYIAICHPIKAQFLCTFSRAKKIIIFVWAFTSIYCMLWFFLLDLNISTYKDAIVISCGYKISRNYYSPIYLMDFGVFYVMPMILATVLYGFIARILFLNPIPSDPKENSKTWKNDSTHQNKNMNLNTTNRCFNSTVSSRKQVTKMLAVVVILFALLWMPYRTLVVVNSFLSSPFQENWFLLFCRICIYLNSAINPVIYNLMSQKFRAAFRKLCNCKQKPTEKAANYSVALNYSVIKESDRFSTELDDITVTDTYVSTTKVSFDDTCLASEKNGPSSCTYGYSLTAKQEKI
Procedure, shortened: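 Cell-free radioligand binding on rat forebrain membranes; bound tracer measured by filter-based scintillation counting 4 hours after dosing. Loss of signal versus DMSO baseline indicates displacement; primary screen at 25 uM in duplicate, actives then run in concentration series.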

[9] = molecular target: human Dopamine Transporter (DAT), SLC6A3 (gene 6531) (UniProt Q01959); test: NVS_TR_hDAT: NovaScreen (NVS) Transporter Assay for human Dopamine Transporter (DAT) (AID 2283374);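 further: activity means loss of bound radioligand signal relative to DMSO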
human Dopamine Transporter (DAT), SLC6A3 (gene 6531), sequence (Q01959 whole entry, looked up): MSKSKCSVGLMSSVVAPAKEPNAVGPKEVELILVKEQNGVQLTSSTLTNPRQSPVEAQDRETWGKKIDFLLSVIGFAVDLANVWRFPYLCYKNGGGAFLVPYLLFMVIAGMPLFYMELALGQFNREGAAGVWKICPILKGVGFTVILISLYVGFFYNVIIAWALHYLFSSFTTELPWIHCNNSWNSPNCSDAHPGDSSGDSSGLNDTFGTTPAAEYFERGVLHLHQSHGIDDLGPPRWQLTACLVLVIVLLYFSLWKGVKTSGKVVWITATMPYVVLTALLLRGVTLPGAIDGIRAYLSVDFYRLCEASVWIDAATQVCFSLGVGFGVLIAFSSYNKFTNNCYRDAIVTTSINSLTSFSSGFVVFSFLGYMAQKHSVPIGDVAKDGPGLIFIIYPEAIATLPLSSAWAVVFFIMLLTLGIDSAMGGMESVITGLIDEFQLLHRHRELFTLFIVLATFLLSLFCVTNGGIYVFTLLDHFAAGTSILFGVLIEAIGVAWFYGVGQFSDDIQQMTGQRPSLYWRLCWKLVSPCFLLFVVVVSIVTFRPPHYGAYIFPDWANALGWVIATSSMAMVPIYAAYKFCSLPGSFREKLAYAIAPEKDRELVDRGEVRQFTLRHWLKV
Procedure, shortened: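 Cell-free radioligand binding to extracted human DAT protein, read 1 h after dosing by filter-based scintillation counting. Loss of specific binding scored against DMSO baseline; primary screen in duplicate at 25 uM, actives then run in concentration series.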

[10] = molecular target: human Phosphodiesterase 10 (PDE10), PDE10A (gene 10846) (UniProt Q9Y233); test: NVS_ENZ_hPDE10: NovaScreen (NVS) Enzymatic Assay for human Phosphodiesterase 10 (PDE10) (AID 2283195)
human Phosphodiesterase 10 (PDE10), PDE10A (gene 10846), sequence (Q9Y233 whole entry, looked up): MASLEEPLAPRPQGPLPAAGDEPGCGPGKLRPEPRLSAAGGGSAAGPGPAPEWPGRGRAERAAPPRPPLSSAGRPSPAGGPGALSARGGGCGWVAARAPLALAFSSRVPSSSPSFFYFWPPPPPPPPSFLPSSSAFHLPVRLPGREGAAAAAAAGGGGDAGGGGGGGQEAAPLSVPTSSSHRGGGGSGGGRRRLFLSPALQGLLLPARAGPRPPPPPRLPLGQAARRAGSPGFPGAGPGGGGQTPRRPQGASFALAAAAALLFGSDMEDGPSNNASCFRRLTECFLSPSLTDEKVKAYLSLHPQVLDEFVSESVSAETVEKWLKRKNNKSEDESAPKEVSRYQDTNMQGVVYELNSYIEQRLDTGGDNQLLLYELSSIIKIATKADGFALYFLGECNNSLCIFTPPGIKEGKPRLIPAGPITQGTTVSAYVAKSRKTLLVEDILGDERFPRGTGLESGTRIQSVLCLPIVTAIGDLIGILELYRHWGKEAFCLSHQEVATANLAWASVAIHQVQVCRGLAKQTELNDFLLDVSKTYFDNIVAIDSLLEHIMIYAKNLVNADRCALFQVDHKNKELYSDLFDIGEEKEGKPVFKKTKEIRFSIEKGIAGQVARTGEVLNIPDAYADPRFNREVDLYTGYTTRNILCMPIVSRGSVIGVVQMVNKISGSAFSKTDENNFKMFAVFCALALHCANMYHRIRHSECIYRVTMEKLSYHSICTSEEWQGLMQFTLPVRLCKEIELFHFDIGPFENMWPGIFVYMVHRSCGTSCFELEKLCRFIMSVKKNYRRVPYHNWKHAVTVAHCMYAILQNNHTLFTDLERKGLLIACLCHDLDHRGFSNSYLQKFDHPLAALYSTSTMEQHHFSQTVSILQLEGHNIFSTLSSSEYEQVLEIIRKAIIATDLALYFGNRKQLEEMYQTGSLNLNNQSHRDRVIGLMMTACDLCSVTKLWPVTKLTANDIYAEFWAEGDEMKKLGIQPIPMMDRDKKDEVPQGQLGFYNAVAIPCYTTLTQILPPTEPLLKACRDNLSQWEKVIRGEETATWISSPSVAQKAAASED
Procedure, shortened: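 Fluorescence/mobility-shift readout of PDE10A enzyme activity, taken 1 h post-dosing. Primary screen in duplicate at 25 uM; actives (e.g. ≥30% inhibition) retested as singleton concentration-response, top concentration 50 uM.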

[11] = CCTE_Padilla_ZF_Score.General: CCTE's 144 Hour Post-fertilization zebrafish Assay Score for General Malformation, Padilla Lab (AID 2284411; active means hit-call score of the fitted dose curve at least 0.9, where 1 is the maximum; inactive means score below 0.9)
Procedure, shortened: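 Wild-type zebrafish embryos were plated singly at 6-8 hpf in 10% Hanks' and exposed in sealed wells at 26C until rinsed on 5 dpf. At 6 dpf two blinded assessors scored mortality, hatching and malformations by stereomicroscopy; gain-of-signal versus DMSO.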

[12] = CEETOX_H295R_OHPREG: CeeTox H295R High-throughput Steroidogenesis Assay for OH-Pregnenolone (OHPREG) (AID 2283434; active means hit-call score of the fitted dose curve at least 0.9, where 1 is the maximum; inactive means score below 0.9); conditions: actives raise or lower the signal
Procedure, shortened: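 Human adrenal H295R cells were prestimulated 48 h with 10 uM forskolin, then exposed 48 h to chemical in 0.1% DMSO. Medium 17alpha-hydroxypregnenolone was quantified by HPLC-MS/MS after MTBE extraction; bidirectional fitting versus DMSO baseline.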

[13] = CEETOX_H295R_OHPROG: CeeTox H295R High-throughput Steroidogenesis Assay for OH-Progesterone (OHPROG) (AID 2283435; active means hit-call score of the fitted dose curve at least 0.9, where 1 is the maximum; inactive means score below 0.9); conditions: actives raise or lower the signal
Procedure, shortened: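 H295R human adrenal cells were prestimulated 48 h with 10 uM forskolin, then exposed 48 h to test chemical (0.1% DMSO final). 17alpha-hydroxyprogesterone in medium was measured by HPLC-MS/MS after MTBE extraction; bidirectional fitting vs DMSO.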

Q: Which outcome [1] does the source give for `Cc1cc(C)c(C2=C(OC(=O)CC(C)(C)C)C3(CCCC3)OC2=O)c(C)c1` here?
A: Its outcome is “inactive”.

Q: What about the AC50 [2] of the same molecule?
A: The AC50 was 72.4 µM (active).

Q: What about the outcome [3] of the same molecule?
A: Its outcome is “inactive”.

Q: What about the AC50 [4] of the same molecule?
A: Its AC50 is 69.2 µM (active).

Q: What about the outcome [5] of the same molecule?
A: Its outcome is “inactive”.

Q: What about the outcome [6] of the same molecule?
A: The outcome was “inactive”.

Q: What about the outcome [7] of the same molecule?
A: The outcome was “inactive”.

Q: With `C=CCN(CC=C)C(=O)C(Cl)Cl` as the molecule, how does the outcome [8] read?
A: The outcome was “inactive”.

Q: And the outcome [6]?
A: Its outcome is “inactive”.

Q: And the outcome [7]?
A: The outcome was “inactive”.

Q: For `C[C@]12CC[C@H](O)C[C@H]1CC[C@@H]1[C@@H]2C[C@@H](O)[C@]2(C)[C@@H](C3=CC(=O)OC3)CC[C@]12O`, which AC50 [9] is on record?
A: The AC50 was 40.9 µM (active).

Q: For `O=[N+]([O-])C=Cc1ccccc1`, which outcome [10] is on record?
A: Its outcome is “inactive”.

Q: What about the AC50 [9] of the same molecule?
A: Its AC50 is 25 µM (active).

Q: And the AC50 [11]?
A: The AC50 was 2.31 µM (active).

Q: For `O=S(=O)(O)OOS(=O)(=O)O`, which outcome [8] is on record?
A: Its outcome is “inactive”.

Q: And the outcome [6]?
A: The outcome was “inactive”.

Q: What about the outcome [7] of the same molecule?
A: Its outcome is “inactive”.

Q: Which AC50 [9] does the source give for `c1ccc(Nc2ccc3ccccc3c2)cc1` here?
A: Its AC50 is 13 µM (active).

Q: What about the outcome [2] of the same molecule?
A: The outcome was “inactive”.

Q: What about the outcome [12] of the same molecule?
A: The outcome was “inactive”.

Q: What about the AC50 [13] of the same molecule?
A: Its AC50 is 5.24 µM (active).

Q: And the outcome [3]?
A: The outcome was “inactive”.

Q: And the outcome [4]?
A: Its outcome is “inactive”.

Q: What about the outcome [5] of the same molecule?
A: Its outcome is “inactive”.

Q: And the outcome [11]?
A: The outcome was “inactive”.
